This is an account of results in PubChem BioAssay (Tox21).

“And” between values parts separate entries of the source, which are not always exact repeats. Equal values may be shown once. Values without a mark were called inactive. Results filed as inconclusive are left out. The source made the active and inactive calls. Unless noted, calls come from the whole dose curve; as a rule, active = well fitted curve in the direction sought with a large enough effect in the repeat runs; inconclusive = weak or mixed curves; inactive = no such curve, though single readings can be large; an effect the other way counts as inactive or inconclusive.

Experiment [1] is described as follows: qHTS assay to identify small molecule agonists of the constitutive androstane receptor (CAR) signaling pathway - cell viability counter screen (AID 1224836). Note: nearly all actives have a fitted effect of over 45% in size. The method, boiled down: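 Counter screen multiplexed with the CAR reporter readout: HepG2 cells co-transfected with hCAR and the CYP2B6-2.2kb construct receive a 15-concentration compound series and 0.75 uM PK11195 (final), then CellTiter-Fluor fluorescence is read after 23 h.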
For orientation: In qHTS, concentration-response curves come from the screen itself.

Experiment [2] in a line: qHTS assay to identify small molecule antagonists of the constitutive androstane receptor (CAR) signaling pathway - cell viability counter screen (AID 1224837). Note: nearly all actives have a fitted effect of over 45% in size. The method, boiled down: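 HepG2 cells stably carrying hCAR and CYP2B6-2.2kb reporter, stimulated with 50 nM CITCO and compounds at 15 concentrations for 23 h at 37 C. Viability measured by CellTiter-Fluor fluorescence.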

The target of experiment [3] is Nuclear receptor subfamily 1 group I member 3 (Homo sapiens) (UniProt Q14994). Description: qHTS assay to identify small molecule agonists of the constitutive androstane receptor (CAR) signaling pathway (AID 1224839). Note: nearly all actives have a fitted effect of over 15% in size. Note: potency is the fitted concentration of half-maximal effect. In outline:
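A 15-concentration quantitative screen uses HepG2 cells co-transfected stably with human CAR and CYP2B6-2.2kb reporter. Treatment lasts 24 h with 0.75 uM PK11195 final present; ONE-Glo luminescence is the signal.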

Experiment [4] in a line: qHTS assay to identify small molecule antagonists of the estrogen related receptor signaling pathway with the pleiotropic PPARgamma coactivator (PGC) from Tox21 10K library - cell viability counter screen (AID 1224840; active = well fitted cell-killing curve with a large enough effect in the repeat runs, not every such curve was filed as active; note: nearly all actives have a fitted effect of over 40% in size; note: potency is the fitted concentration of half-maximal effect). The method, boiled down: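 PGC/ERR cells (2,000/well) plated 6 h, then compound-treated for 17.5 h at 37 C. Viability measured by CellTiter-Fluor fluorescence after 30 min at 37 C, multiplexed with the pathway assay.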

A short description of experiment [5]: qHTS assay to identify small molecule agonists of the estrogen related receptor signaling pathway with the pleiotropic PPARgamma coactivator (PGC) from Tox21 10K library (AID 1224842). Note: nearly all actives have a fitted effect of over 15% in size. The method, boiled down: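 PGC/ERR reporter cells (NTP line) were seeded 2,000 per well, rested 6 h at 37 C/5% CO2, then pin-dosed with compounds in DMSO for 18 h at 37 C; luciferase read by One-Glo luminescence after 30 min at room temperature.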

Experiment [6] addresses Thyrotropin receptor (Homo sapiens) (UniProt P16473). Description: qHTS assay to identify small molecule agonists of the thyroid stimulating hormone receptor (TSHR) signaling pathway (AID 1224843; calls by dose curve; note: nearly all actives have a fitted effect of over 45% in size). The method, boiled down: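 Cell line HEK293 with TSHR; density 800/well. Exposure 30 min RT. Readout HTRF cAMP (cAMP-d2/anti-cAMP-cryptate), 1 h RT before reading.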
Experiment [7] is described as follows: qHTS assay to identify small molecule agonists of the hypoxia (HIF-1) signaling pathway - cell viability counter screen (AID 1224844; calls by dose curve; note: nearly all actives have a fitted effect of over 50% in size). The method, boiled down: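 HRE-bla ME-180 cells, 2,000/well in 0.5% dialyzed FBS medium, treated 17 h at 37C with compounds. Viability read in the same wells as the bla reporter, by CellTiter-Glo luminescence after 30 min at room temperature.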

Experiment [8] is described as follows: qHTS assay to identify small molecule agonists of the hypoxia (HIF-1) signaling pathway (AID 1224846; active = well fitted activation curve with a large enough effect in the signal ratio in the repeat runs, not every such curve was filed as active; the % refers to the signal ratio). In outline: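 HRE-bla ME-180 beta-lactamase reporter cells in medium with 0.5% dialyzed FBS, pre-incubated 5 h then exposed to compounds 17 h at 37C, 5% CO2; reporter induction read with CCF4-AM FRET substrate.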
Experiment [9] can be described thus: qHTS assay to identify small molecule agonists of H2AX - cell viability counter screen (AID 1224847; calls by dose curve; note: nearly all actives have a fitted effect of over 30% in size; note: potency is the fitted concentration of half-maximal effect). The method, boiled down:
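We seed wild-type CHO-K1 cells overnight, treat them for 3 hr at 37C with compounds in 15-concentration series, and quantify remaining viability by CellTiter-Glo luminescence.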

Experiment [10] can be described thus: qHTS assay to identify small molecule antagonists of the estrogen related receptor (ERR) signaling pathway from Tox21 library (AID 1224848). Note: nearly all actives have a fitted effect of over 50% in size. Note: potency is the fitted concentration of half-maximal effect. The method, boiled down: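 Screening used an ERR reporter line supplied by NTP, exposed for 18 h at 37 C to library compounds delivered in DMSO. Signal was luciferase luminescence developed with ONE-Glo at room temperature for 30 min.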

Experiment [11] can be described thus: qHTS assay to identify small molecule agonists of the estrogen related receptor (ERR) signaling pathway from Tox21 library (AID 1224849; calls by dose curve; note: nearly all actives have a fitted effect of over 15% in size). As to conditions: ERR reporter cell line, ONE-Glo luciferase, 18 h; at 92.4 µM (top of the series) unless noted. In outline: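 ERR reporter cells (NTP line) pre-incubated 6 hours at 37 C, then exposed to compounds for 18 hours at 37 C. ONE-Glo luciferase luminescence was read after 30 minutes at room temperature.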

Experiment [12] in a line: qHTS RealTime-Glo MT Cell Viability Assay in HepG2 cells - 24 hour (AID 1224867). Note: nearly all actives have a fitted effect of over 50% in size. Note: potency is the fitted concentration of half-maximal effect. In outline:
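qHTS, HepG2, 600 cells/well, RealTime-Glo (NanoLuc + prosubstrate) added with cells; 5 h preincubation; DMSO compound addition; 37 C; luminescence at 0/8/16/24/32/40 h.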

Experiment [13] in a line: qHTS assay to identify small molecule antagonists of the estrogen related receptor signaling pathway with the pleiotropic PPARgamma coactivator (PGC) from Tox21 10K library (AID 1224841; call rule not given here; note: actives are mostly falling curves and most rising ones were filed inactive; nearly all actives have a fitted effect of over 50% in size; note: potency is the fitted concentration of half-maximal effect). In outline:
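PGC/ERR cell line, 2,000 cells/well, pre-incubated 6 hours at 37 C, then exposed to compounds for 18 hours at 37 C; luciferase read with One-Glo luminescence after 30 min at room temperature.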

The nature of experiment [14]: qHTS assay to identify small molecule agonists of H2AX (AID 1224845; active = well fitted activation curve with a large enough effect in the signal ratio in the repeat runs, not every such curve was filed as active; the % refers to the signal ratio). In outline:
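Wild-type CHO-K1 cells plated overnight, then exposed 3 hr at 37C to compounds at 15 concentrations (0.76% DMSO). Lysed, then HTRF anti-pH2AX(S139)-cryptate/anti-H2AX-d2 detection after 24 hr at room temperature; emissions 665 and 620 nm.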

Experiment [15] in a line: qHTS RealTime-Glo MT Cell Viability Assay in HEK293 cells - 32 hour (AID 1224868). Note: nearly all actives have a fitted effect of over 50% in size. Note: potency is the fitted concentration of half-maximal effect. The method, boiled down:
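Assay medium contained NanoLuc luciferase plus cell-permeant prosubstrate, added with HEK293 cells at 600 cells/well. After 5 h at 37 C/5% CO2 compounds were added; plates stayed at 37 C for 40 h with serial luminescence reads.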

Experiment [16] can be described thus: A CellTox Green Cytotoxicity Assay to monitor cytotoxicity in HEK293 cells - 0 hour (AID 1224869). Note: nearly all actives have a fitted effect of over 50% in size. In outline: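 HEK293 cells, 600/well, were preincubated 5 hours and then exposed to compounds at 37 C for up to 40 hours. A cell-impermeant cyanine dye staining dead-cell DNA was read by fluorescence at 0, 8, 16, 24, 32 and 40 h time points.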
The target in experiment [17] is Luciferin 4-monooxygenase (Photinus pyralis) (UniProt P08659). Description: qHTS assay to identify small molecule inhibitors of firefly luciferase (AID 1224835). Note: nearly all actives have a fitted effect of over 25% in size. The method, boiled down:
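Quantitative HTS format; KM concentrations of both substrates. Purified P. pyralis FLuc activity quantified from luminescence images.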

The target in experiment [18] is Nuclear receptor subfamily 1 group I member 3 (Homo sapiens) (UniProt Q14994). Description: qHTS assay to identify small molecule antagonists of the constitutive androstane receptor (CAR) signaling pathway (AID 1224838). Note: nearly all actives have a fitted effect of over 40% in size. Note: potency is the fitted concentration of half-maximal effect. The method, boiled down: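 HepG2 cells stably carrying hCAR and a CYP2B6-2.2kb luciferase reporter, seeded 4 hrs before compound (15 concentrations). Stimulated with 50 nM CITCO for 24 hr at 37 C. ONE-Glo luminescence read after 30 min at room temperature.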
% is set by controls: 0 for no effect and ±100 for the full control effect.

Sequence of Luciferin 4-monooxygenase (Photinus pyralis) (P08659 whole entry, looked up): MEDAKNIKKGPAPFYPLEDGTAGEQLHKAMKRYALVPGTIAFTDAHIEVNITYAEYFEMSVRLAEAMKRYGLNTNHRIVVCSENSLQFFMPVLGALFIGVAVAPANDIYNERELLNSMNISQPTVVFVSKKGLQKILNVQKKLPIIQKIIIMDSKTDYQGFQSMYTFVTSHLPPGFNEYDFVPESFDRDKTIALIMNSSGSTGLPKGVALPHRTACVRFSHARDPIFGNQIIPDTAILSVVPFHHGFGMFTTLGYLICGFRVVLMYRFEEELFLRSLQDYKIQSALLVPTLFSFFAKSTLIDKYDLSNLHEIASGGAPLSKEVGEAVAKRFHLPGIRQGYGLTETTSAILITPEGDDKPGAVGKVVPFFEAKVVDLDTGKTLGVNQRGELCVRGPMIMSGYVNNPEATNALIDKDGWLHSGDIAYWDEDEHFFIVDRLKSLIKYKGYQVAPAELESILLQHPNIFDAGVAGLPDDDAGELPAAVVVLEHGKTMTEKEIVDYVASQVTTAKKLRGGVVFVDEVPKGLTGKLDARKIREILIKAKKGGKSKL
Sequence of Thyrotropin receptor (Homo sapiens) (P16473 whole entry, looked up): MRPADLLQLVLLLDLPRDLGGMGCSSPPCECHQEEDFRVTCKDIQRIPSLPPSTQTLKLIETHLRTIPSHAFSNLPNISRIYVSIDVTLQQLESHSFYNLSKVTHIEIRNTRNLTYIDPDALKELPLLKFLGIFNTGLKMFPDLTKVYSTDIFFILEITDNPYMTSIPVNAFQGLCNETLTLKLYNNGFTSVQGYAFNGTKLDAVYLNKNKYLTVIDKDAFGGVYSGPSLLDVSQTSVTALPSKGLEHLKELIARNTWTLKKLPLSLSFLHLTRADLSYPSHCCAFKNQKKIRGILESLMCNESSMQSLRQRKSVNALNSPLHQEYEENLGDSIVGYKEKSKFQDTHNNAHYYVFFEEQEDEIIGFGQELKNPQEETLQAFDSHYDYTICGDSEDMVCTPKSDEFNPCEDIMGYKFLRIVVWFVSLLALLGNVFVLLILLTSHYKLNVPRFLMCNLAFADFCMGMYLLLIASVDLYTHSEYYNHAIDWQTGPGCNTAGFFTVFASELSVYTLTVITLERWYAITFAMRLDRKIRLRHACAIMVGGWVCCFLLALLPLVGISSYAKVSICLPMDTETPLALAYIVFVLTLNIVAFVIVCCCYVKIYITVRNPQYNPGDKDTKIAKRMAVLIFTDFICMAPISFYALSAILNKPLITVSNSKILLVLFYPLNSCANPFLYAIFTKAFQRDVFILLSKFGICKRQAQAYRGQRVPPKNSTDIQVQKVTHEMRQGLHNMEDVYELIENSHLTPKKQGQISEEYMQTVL
Sequence of Nuclear receptor subfamily 1 group I member 3 (Homo sapiens) (Q14994 whole entry, looked up): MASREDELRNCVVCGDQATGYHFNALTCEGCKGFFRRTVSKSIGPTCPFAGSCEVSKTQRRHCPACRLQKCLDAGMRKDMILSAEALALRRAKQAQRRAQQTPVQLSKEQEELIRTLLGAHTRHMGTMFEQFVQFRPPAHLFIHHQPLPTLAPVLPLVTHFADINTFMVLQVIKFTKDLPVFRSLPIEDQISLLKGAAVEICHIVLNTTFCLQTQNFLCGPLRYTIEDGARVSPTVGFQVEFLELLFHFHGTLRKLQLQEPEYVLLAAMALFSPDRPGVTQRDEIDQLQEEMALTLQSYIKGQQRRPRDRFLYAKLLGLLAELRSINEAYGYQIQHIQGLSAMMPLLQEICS

As for `CC[C@H]1C[C@H]2[C@@H]3CCC4=CC(=O)CC[C@@H]4[C@H]3CC[C@]2(C)[C@H]1O`, the Potency result in [1], in [2], in [3], in [4], in experiment [5] and in [6] was “inactive” in each case. Moreover, the Potency result in [7], in [9] and in [12] was “inactive” each time. Further, the outcome in experiment [8] was inactive. The Potency in experiment [10] was 29.8 µM (active). The activity change, positive = activation in experiment [11] was -38.2% [at 42.5 µM].

Take `C=CCN1CC[C@]23c4c5ccc(O)c4O[C@H]2C(=O)CC[C@@]3(O)[C@H]1C5`: the Potency result in experiment [1], in [2], in experiment [4], in experiment [13], in [5] and in experiment [6] was “inactive” in each case. Besides, the Potency result in experiment [14], in [9], in experiment [10], in experiment [12], in [15] and in experiment [16] was “inactive” each time. The activity change, positive = activation in [11] is -6.24% [at 42.5 µM].

As for `CCOC(=O)C(Cl)C(C)=O` (stereo unspecified), the Potency result in experiment [17], in experiment [1], in [2], in [4], in experiment [6] and in [14] was “inactive” each time. The Potency entry in experiment [9], in experiment [12], in experiment [15] and in [16] was “inactive” throughout. The result in experiment [8] was inactive.

Consider `CCOS(C)(=O)=O`, for which the Potency result in experiment [17], in experiment [1], in [2], in [4], in experiment [6] and in [7] was “inactive” each time. In addition, the Potency result in experiment [14], in [9], in [12], in experiment [15] and in experiment [16] was “inactive” in each case. Also, the call in experiment [8] was inactive.

As for `C(=NC1CCCCC1)=NC1CCCCC1`, the Potency entry in experiment [17], in experiment [3], in experiment [5], in experiment [6], in [7] and in [14] was “inactive” throughout. Further, the Potency is 10.9 µM (active) and 21.7 µM (active) in [18]; 38.8 µM (active) in experiment [4]; 13.7 µM (active) in [13]; 25.5 µM (active) and 14.2 µM (active) in experiment [9]; 13.7 µM (active) in experiment [10]; 13.9 µM (active) and 12.3 µM (active) in [12]. Further, in [15], the Potency is 22 µM (active) and 21.9 µM (active). Further, the activity change, positive = activation in experiment [11] is -50.9% and -60.1%.

Take `CC1C(=O)C[C@]2(C(C)C)C[C@H]12` (stereo partly specified): the Potency result in experiment [17], in [1], in experiment [2], in experiment [4], in experiment [6] and in experiment [7] was “inactive” each time. Further, the Potency result in experiment [14], in experiment [9], in experiment [12], in experiment [15] and in [16] was “inactive” throughout. For the same compound, in experiment [8], the compound was called inactive.

Turning to `Clc1ccc(C2(Cn3cncn3)CC(Br)CO2)c(Cl)c1` (stereo unspecified), the Potency entry in [17], in experiment [18], in experiment [5], in [6], in experiment [7] and in experiment [14] was “inactive” throughout. Further, in [12], the Potency result was “inactive”. In addition, the Potency in experiment [3] is 60.8 µM (active); in experiment [13], 24.2 µM (active); in experiment [9], 112 µM (active); in experiment [10], 15.3 µM (active); in experiment [15], 27.4 µM (active). For the same compound, the call in experiment [8] was inactive. Also, the activity change, positive = activation in experiment [11] is -55.5%.

Consider `CO/C=C(/C(=O)OC)c1ccccc1COc1cccc(C(F)(F)F)n1`, for which the Potency result in experiment [17], in [4], in experiment [5], in experiment [7], in experiment [14] and in experiment [12] was “inactive” each time. Further, in [16], the Potency result is “inactive”. The Potency in experiment [3] is 3.85 µM (active); in experiment [9], 17.9 µM (active); in experiment [10] it was 0.485 µM (active); in experiment [15] it was 19.5 µM (active). In addition, the compound was called inactive in experiment [8]. For the same compound, the activity change, positive = activation in [11] was -45%.
